# Bioassay records from PubChem BioAssay.
# TSHR ag: activates the human thyroid stimulating hormone receptor | P16473 | HEK293-CNG-TSHR cells (CNG channel as cAMP sensor), membrane potential dye, cAMP | Potency, µM (top dose mostly 57.1 µM), inactives show at the top dose activation, most hits filed as activators | 73,000 compounds, 0.48% hits; active means well fitted activation curve with a large enough effect in the main read-out, with a control signal flat, not every such curve was filed as active; inconclusive means small, poorly fitted or top-dose-only effect, or a change in a side signal; inactive means no such curve, though single readings can be large or run the other way; % of control where 0% means no effect;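 further: the control signal comes from parental cells without the receptor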
# Target sequence (P16473 whole entry, looked up): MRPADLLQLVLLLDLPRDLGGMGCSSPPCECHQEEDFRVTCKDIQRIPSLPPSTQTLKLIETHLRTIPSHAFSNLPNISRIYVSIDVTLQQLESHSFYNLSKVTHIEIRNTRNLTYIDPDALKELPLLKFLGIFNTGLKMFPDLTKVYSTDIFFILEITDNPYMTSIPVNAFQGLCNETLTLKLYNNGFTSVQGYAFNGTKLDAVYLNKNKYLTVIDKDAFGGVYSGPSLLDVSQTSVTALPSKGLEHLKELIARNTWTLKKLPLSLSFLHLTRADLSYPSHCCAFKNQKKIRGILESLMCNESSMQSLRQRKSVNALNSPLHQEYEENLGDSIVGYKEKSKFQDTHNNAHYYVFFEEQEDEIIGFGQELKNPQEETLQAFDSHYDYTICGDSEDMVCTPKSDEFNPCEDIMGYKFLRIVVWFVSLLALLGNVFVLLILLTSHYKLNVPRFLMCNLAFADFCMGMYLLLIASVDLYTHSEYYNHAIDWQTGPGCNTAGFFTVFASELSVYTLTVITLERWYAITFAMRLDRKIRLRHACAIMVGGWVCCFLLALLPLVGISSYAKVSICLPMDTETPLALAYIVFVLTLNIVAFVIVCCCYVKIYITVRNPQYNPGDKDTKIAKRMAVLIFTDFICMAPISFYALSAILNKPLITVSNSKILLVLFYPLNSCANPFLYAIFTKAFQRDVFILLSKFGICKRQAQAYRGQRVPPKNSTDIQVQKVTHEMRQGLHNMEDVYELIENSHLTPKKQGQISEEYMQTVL
#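 HEK 293 cells stably expressing TSHR and a cAMP-gated CNG channel; parental CNG-only cells as counterscreen. Cells preloaded 60 min with membrane potential dye plus 100 uM RO 20-1724, then compound 30 min; fluorescence read at 590 nm.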
# Peg3 imprint: induces erasure of genomic imprints in mouse ES cells; Potency, µM (top dose mostly 60.7 µM), for the others: at the highest dose activity change, positive = activation, most hits filed as activators; 110,000 compounds, 0.02% hits; mouse ES Peg3-LacZ reporter, beta-gal luminescence, 40 h; AID 1948
#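 Gelatin-coated wells received 300 freshly trypsinized female ES cells with a Peg3LacZ-Neo reporter on the maternal allele, then incubated 40 hours at 37C. BetaGlo was added for 5 minutes at room temperature before a single luminescence read.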
# HEK293 cAMP ctrl: counter-screen for TSHR agonists: cAMP increase in parental HEK293 | Potency, µM (top dose mostly 57.1 µM), without a hit: at the top dose activation, most hits filed as activators | parental HEK293 CNG cAMP sensor, membrane potential fluorescence | AID 938 | 73,000 compounds, 2.5% hits; further: % of control where 0% means no effect; nearly all actives have a fitted effect of over 55% in size
#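 Counterscreen for endogenous-receptor signalling: CNG-channel HEK 293 cells report cAMP rise by membrane depolarization. After 60 min dye equilibration with 100 uM RO 20-1724, compounds incubated 30 min before bottom-read fluorescence at 590 nm.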
# The depositor's hits bear a star; ? = inconclusive; / = not tested or not shown; [ ] = dose if it differs, or a comment. The full list was thinned out, with hits kept by preference. Unless noted, the call rests on the fitted dose curve; in most records, active means well fitted activation curve with a large enough effect; inconclusive means small, poorly fitted or top-dose-only effect; inactive means no such curve, though single readings can be large or run the other way. Potency means the concentration at half of the fitted maximal effect.
SMILES,TSHR ag,Peg3 imprint,HEK293 cAMP ctrl
Cc1ccnc(N2CCC(C(=O)Nc3cccc(C(F)(F)F)c3)CC2)n1,?,-15%,20µM*
Cn1c(Cn2nnc3ccccc32)nnc1SCC(=O)NCc1ccc2c(c1)OCO2,-3%,-1%,8%
CC(C)C[C@@H](CC(=O)N[C@@H](CCC(=O)O)CC(=O)O)NC(=O)[C@@H]1CCCC[C@H]1NC(=O)C[C@@H](NC(=O)C[C@H](Cc1c[nH]c2ccccc12)NC(=O)[C@@H]1CNCC[C@H]1N)C(C)C,4%,/,13%
CC1(C(=O)NCC2CC2)C=CC2(CCCCC2)N1C(=O)c1ccccc1 (centres undefined),?,-10%,10µM*
O=C(NCCc1ccccc1)C(=O)NCC(c1ccc2c(c1)OCO2)N1CCOCC1 (centres undefined),/,-12%[10.9 µM],/
CC(C)CCn1c(SCc2ccc(Cl)cc2)nc2c1c(=O)[nH]c(=O)n2C,?,-4%,10µM*
Clc1ccc(OCc2nc(-c3ccncc3)no2)c(Cl)c1,?,-25%,25µM*
COc1ccc(N(CC(=O)Nc2cc(C(=O)O)ccc2C)S(=O)(=O)c2c(C)noc2C)cc1,-7%,-6%,9%
COc1cccc(C2CC(=O)Nc3c2c(=O)nc2c(C)cccn32)c1OC (centres undefined),/,-5%[10.9 µM],/
COc1ccccc1C1C=C(c2ccc(C)cc2)Nc2nnnn21 (centres undefined),?,-8%,25µM*
CC(C)CO/N=C1/C[C@@H](O)[C@@H](O)[C@@H]2[C@@H]3C(=O)N(C(C)(C)C)C(=O)[C@H]3CC[C@H]12,2%[11.4 µM],/,-2%[11.4 µM]
O=C(OCCN(C1=NS(=O)(=O)c2ccccc21)c1ccc(Cl)cc1)c1ccco1,?,-15%,16µM*
O=C(NCc1ccc(Cl)cc1)c1cnc(N2CCOCC2)c2ccccc12,/,12%[10.9 µM],/
COC(=O)C1=C(C)NC(C)=C(C(=O)OC)C1c1cn(-c2ccccc2)nc1-c1ccco1,1.6µM*,-18%,8%
O=C(CCN1CCCCC1)c1ccc2c(c1)OCCO2,1%,-34%,3%
Nc1nnc(SCC(=O)NCc2ccc3c(c2)OCO3)s1,-8%,-12%,-6%
CN(C)c1nc(-c2cccc(C#N)c2)nc2ccccc12,?,-16%,?
c1ccc2c(c1)CCCN2Cc1nnnn1CC1CCCO1 (centres undefined),?,-5%,?
CCC(c1nnnn1Cc1cccs1)N1CCN(C2CCCC2)CC1 (centres undefined),?,-3%,5µM*
CCOC(=O)c1[nH]c(C)c(C(=O)N2CCN(c3ccc(F)cc3)CC2)c1C,?,-13%,?
CN(Cc1ccco1)c1ncncc1-c1ccccc1C(F)(F)F,?,-7%,?
O=C(CSc1nnc(-c2cccs2)n1Cc1ccco1)Nc1ccc2c(c1)OCO2,?,-18%,?
CCC1(C)Cc2ccccc2/C(=C/C(=O)N2CCCCC2)N1 (centres undefined),?,/,16µM*
Cc1ccccc1CSc1nc2c(sc3ccccc32)c(=O)n1CCCC(=O)NCCCOC(C)C,/,-7%[10.9 µM],/
CC1(C)Cc2ccccc2C(=O)N1,1%,-12%,6%
SMILES,TSHR ag,Peg3 imprint,HEK293 cAMP ctrl
CCC(=O)Nc1cccc(-c2cn3ccsc3n2)c1,-12%,-8%,-3%
Cc1ccc(-n2nnnc2SCC(=O)NCCC2=CCCCC2)c(C)c1,?,-3%,32µM*
C=C(N(C)C)[C@]1(C)C[C@H]1[C@H](NC(=O)CNC(=O)OCc1ccccc1)c1ccccc1,?,-9%,16µM*
CCn1cc(C2=NOC(C(=O)Nc3ccc4c(c3)OCO4)C2)c(C)n1 (centres undefined),?,/,1µM*
Cn1c(O)c(N=N/C(=N/c2ccccn2)c2ccccn2)c2cc(Br)ccc21,?,/,-46%
CC(C)=C1C2C=CC1C1C(=O)N(c3ccc4c(c3)OCO4)C(=O)C21 (centres undefined),2.5µM*,-8%,3%[11.4 µM]
Cc1ccc(O)c(C(=O)c2cnc3c(c2)CN(CCC(C)C)C(=O)N3)c1,4%[11.4 µM],-16%,7%
O=C(NCC1CCN(Cc2ccccc2Cl)CC1)c1cc2ccc3cccnc3c2[nH]1,/,-9%[10.9 µM],/
Cn1c(SCC(=O)NCc2ccco2)nc2ccccc2c1=O,10%,/,21%
COc1ccc(-c2nn3c(-c4ccccc4)nnc3s2)cc1,?,-11%,?
CCOC(=O)CSc1nc2ccc(NC(=O)COc3ccc(F)cc3)cc2s1,/,-2%[10.9 µM],/
CCCn1c(SCC(=O)Nc2sc(C)c(C)c2C(=O)OC)nc2c1c(=O)n(C)c(=O)n2C,?,-6%,?
Cc1ccc(N(C(=O)Cn2nnc(-c3ccc(C)o3)n2)C(C(=O)NC2CCCC2)c2ccco2)cc1 (centres undefined),16%,-10%,25%
COC(=O)C1=C(C)N(C)C(C)=C(C(=O)OC)C1c1ccc(F)c(Br)c1,?,-16%,32µM*
COC(=O)C1(Cc2ccccc2)C2c3cc(C(=O)N4CCCC4)n(Cc4ccc(OC(F)(F)F)cc4)c3CC2CN1C(=O)c1ccccc1 (centres undefined),?,-28%,1.3µM*
COc1ccc(-c2[nH]c(-c3ccc(O)cc3)nc2-c2ccccc2)cc1,/,12%[10.9 µM],/
CCc1cccc(NC(=O)CN2C(=O)NC3(CCCCCCC3)C2=O)c1,13µM*,-11%,14%
Cn1c(-n2cccc2)c(-c2c(-c3ccc(F)cc3)[nH]c3c2c(=O)n(C)c(=O)n3C)c(=O)n(C)c1=O,/,-14%[10.9 µM],/
Cc1cc(C)n(-c2nnc(Nc3ccc(C)c(Cl)c3)c3ccccc23)n1,/,-12%[10.9 µM],/
COc1ccc(OC)c(Nc2c3c(nc4ccccc24)CCC3)c1,/,-18%[10.9 µM],/
C=C(C)COc1ccc2c(C)c(C)c(=O)oc2c1OCC(=C)C,?,-15%,?
COc1ccc(C(=O)Nc2ccccc2-c2nc3ccccc3s2)c(OC)c1,/,-7%[10.9 µM],/
COc1cc2c(cc1OC)-c1cc(Nc3ccc4c(c3)OCCO4)nc(=O)n1CC2,/,-5%,-11%
CCOc1ccc(-c2noc(CSc3nnc(-c4ccccc4)n3-c3ccccc3)n2)cc1,/,-10%[10.9 µM],/
O=C(CCc1ccccc1)Nc1c(F)c(F)c(F)c(F)c1F,?,21%,16µM*
SMILES,TSHR ag,Peg3 imprint,HEK293 cAMP ctrl
C=C(C)COc1ccc2c3c(c(=O)oc2c1OCC(=C)C)CCC3,?,-19%,25µM*
NC(Cc1ccccc1)=NCC(=O)O,-6%[11.4 µM],-11%[10.9 µM],-2%[11.4 µM]
CC1CN(c2oc(-c3ccco3)nc2S(=O)(=O)c2ccccc2)CC(C)O1 (centres undefined),25µM*,-6%,27%
COc1ccccc1C(=O)N1CCN(C(=O)c2ccncc2)CC1,?,?,25µM*
CCc1cccc2nc3c(c([Si](C)(C)C)c12)Cn1c-3cccc1=O,?,-14%,?
COC(=O)[C@@]1(Cc2ccc(F)cc2)[C@H]2c3cc(C(=O)N4CCCC4)n(Cc4ccc(C(F)(F)F)nc4)c3C[C@H]2CN1C(=O)c1ccccc1,?,-15%,?
CC(C)C(OC(=O)c1cc2sccc2n1C)C(=O)NCC1CCCO1 (centres undefined),?,-8%,2µM*
